Mito fusion yeast – mitochondrial division inhibition or fusion activation | S. cerevisiae fusion-defective mutant growth rescue, CellTiterGlo 48 h | Potency, µM (top dose mostly 46.1 µM), actives largely listed as activators | actives 0.23% (n = 320,000); also: nearly all actives have a fitted effect of over 45% in size
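Luminescent cell viability in 1536-well qHTS format served as the measure of rescued growth in ts fusion-mutant S. cerevisiae cultured on non-fermentable YPEG for 48 hours at 37C.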
Apoferritin bind – binds horse apoferritin like a general anesthetic; apoferritin/1-aminoanthracene competitive binding, fluorescence; P02791; Potency, µM (titrated, usually from 77.5 µM), most hits filed as inhibitors; AID 485281; actives 0.074% (n = 350,000); also: nearly all actives have a fitted effect of over 20% in size
Target sequence (P02791 2-175 limits assumed): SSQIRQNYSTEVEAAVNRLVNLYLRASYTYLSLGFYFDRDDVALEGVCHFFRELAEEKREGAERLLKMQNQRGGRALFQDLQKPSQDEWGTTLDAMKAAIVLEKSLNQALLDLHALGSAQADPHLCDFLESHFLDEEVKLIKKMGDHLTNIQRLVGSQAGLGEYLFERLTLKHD
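Read-out: endpoint 1-AMA fluorescence, excitation 380 nm and emission 535 nm, after compounds sit 10 min at room temperature with 10 uM horse-spleen apoferritin in 50% saturated 1-AMA/PBS. Values come from four-parameter Hill fits.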
aSyn rescue – alpha-synuclein toxicity inhibition in yeast | Yeast expressing alpha-synuclein, growth rescue, BacTiter-Glo, 24 h | Potency, µM (series often up to 46.1 µM), actives largely listed as activators | actives 0.14% (n = 370,000); also: nearly all actives have a fitted effect of over 65% in size
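Galactose-induced alpha-syn yeast (OD600=0.02, raffinose-pregrown) + pinned cpd, 24 hr, 30 deg C; growth by BacTiter-Glo luminescence. Growth restoration scores as activation.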
TDP-43 yeast inh – rescues yeast growth from TDP-43 toxicity; Potency, µM (top dose mostly 46.1 µM), actives largely listed as activators; actives 1.8% (n = 410,000); TDP-43 expressing yeast growth rescue, BacTiter-Glo, 24 h; AID 652104; also: nearly all actives have a fitted effect of over 50% in size
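Galactose-induced TDP-43 yeast, OD600=0.02, compound pinned; 24 hr, 30 deg C; BacTiter-Glo luminescence for growth. Inhibitors of TDP-43 toxicity read as activators.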
Akt phos inh – inhibitors of Akt phosphorylation | Neuro2A IGF-stimulated pAkt S473 HTRF, 20 min; stronger effect = lower value | activity change, % for hits at 50 µM | actives 0.32% (n = 360,000) | AID 651550; in the data active = activity change below about -80%; inconclusive = mostly about -51% to -80%
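Neuro2A cells (4,500/well, DMEM with 0.5% FBS) were treated with compound at a single 50 µM final concentration, stimulated with 6 nM IGF for 20 min at 37 °C, and lysed. Phospho-Akt Ser473 was read by HTRF as 665/615 ratio ×10^4.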
CCT chaperon mod – modulators of cytosolic chaperonin (CCT/TRiC) activity | actives 0.3% (n = 360,000) | activity change, % (test concentration not listed), hits read low | purified chaperonin ATPase assay, HTRF ADP detection, 30 min; in the data active = activity change below about -30%
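Enzyme 40 or 20 nM (batch-dependent) in Tris pH 7.4/KCl/MgCl2/DTT; cpd 76 uM single point; ATP 10 uM; 30 min 37 °C; Transcreener ADP HTRF detection, 30 min RT; ratio 665/615.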
A number is an active result; – = inactive; ? = inconclusive; · = no result shown; [ ] = another dose, or the depositor's remark. Shown are actives, neighbours in structure and some others; about 2.5% of the full set was active somewhere. Unless noted, calls follow the shape of the dose curve; as a rule, active = well fitted curve in the direction sought with a large enough effect; inconclusive = small, poorly fitted or top-dose-only effect, or another doubt; inactive = no such curve, though single readings can be large; an effect the other way counts as inactive or inconclusive.

SMILES | Mito fusion yeast | Apoferritin bind | aSyn rescue | TDP-43 yeast inh | Akt phos inh | CCT chaperon mod
NC(=O)c1c(NC(=O)CSc2nnc(-c3ccco3)n2-c2ccccc2)sc2c1CCC2 | – | 22µM | – | – | – | –
Cc1cccc(N2CCN(C(=O)c3ccc4nc[nH]c4c3)CC2)c1C | – | – | – | – | – | –
Cc1csc(NC(=O)CCc2c(C)nc3cc(-c4ccc(Cl)cc4)nn3c2C)n1 | – | – | – | – | – | –
COc1cc2c(c(OC)c1OC)-c1c(cc3c(c1O)OCO3)C[C@@H](C)[C@@H](C)C2 | 17.8µM | ? | – | ? | – | –
Cc1cc(C)cc(-n2c(SCC(=O)NC3CCCCC3)nc3c([nH]c4ccccc43)c2=O)c1 | · | – | – | ? | · | ·
CC(C)c1ccc2oc(-c3cc(NC(=O)c4cccnc4)ccc3Cl)nc2c1 | · | ? | · | 16µM | · | ·
O=C(CSCc1ccccc1)Nc1cc([N+](=O)[O-])ccc1F | – | ? | – | 11.2µM | – | –
Cc1ccsc1C(=O)Nc1cc(Cl)ccc1-n1cncn1 | · | · | – | 17.8µM | – | –
Cc1ccc(NC(=O)NCc2c(-n3cccc3)sc3c2CCCC3)c(Cl)c1 | · | – | · | –[9.22 µM] | · | ·
O=S(=O)(Nc1ccc(C(O)(C(F)(F)F)C(F)(F)F)cc1)c1cccc2ccccc12 | · | · | – | 35.5µM | – | –
O=C(C[n+]1cccc(Br)c1)c1ccc(-c2ccccc2)cc1 | – | – | – | 1.6µM | – | –
Cc1ncc(S(=O)(=O)c2ccc(Cl)cc2)c(-c2ccccc2)n1 | – | – | – | – | – | –
COc1cccc(-c2nnc3n2N=C(c2c(OC)cccc2OC)CS3)c1 | · | – | · | · | · | ·
Cc1cc(Br)c(OCc2ccc(C(=O)N/N=C3\CC4CC=CC34)cc2)c(Br)c1 (stereo not drawn) | ? | – | – | 25.1µM | – | –
CCCCCCCCCCC(C)=O | · | – | · | · | · | ·
CCOC(=O)Cc1csc(NC(=O)COc2ccc3ccccc3c2)n1 | – | – | – | 13µM | – | –
Cc1cccc(N2CCN(C(=O)COc3cccc4c3OC(C)(C)C4)CC2)c1C | 16µM | – | – | ? | – | –
COc1ccc(CN2C(=O)COc3ccccc32)cc1 | – | ? | – | ? | – | –
COc1ccc(C(O)c2nc(-c3ccc(F)c(Cl)c3)cs2)cc1 (stereo not drawn) | · | · | 13µM | 11µM | – | –
CC(=O)N1CCN(c2c(F)c(F)c(C(F)(F)F)c(F)c2F)CC1 | – | – | – | ? | – | -38
O=C(NC(=S)NNC(=O)c1cnccn1)c1ccc(Cl)cc1 | – | – | 5.01µM | 3.16µM | – | –
CCCCOC(=O)n1c(=O)oc2ccccc21 | – | – | – | – | – | –
CCOC(=O)c1c(CN2CCOCC2)n(-c2ccccc2)c2cc(Br)c(OC)cc12 | – | – | – | 16µM | – | –
Cc1ccc(-c2nn(-c3ccccc3)cc2CSC(=N)N)cc1 | – | – | – | – | – | -59.5
COc1ccc(-c2sc3ccc(N4CCOCC4)cc3c2C#CC2(O)CCCCC2)cc1 | · | · | – | – | – | –
SMILES | Mito fusion yeast | Apoferritin bind | aSyn rescue | TDP-43 yeast inh | Akt phos inh | CCT chaperon mod
C=CCn1c(SCC(=O)N2CCc3ccccc3C2)nc2sc(C)c(C)c2c1=O | 12.6µM | – | – | – | – | –
CCOc1ccc(N2C(=O)CC(N(C)Cc3ccccc3)C2=O)cc1 (stereo not drawn) | – | – | – | 17.8µM | – | –
COc1cccc(OCc2nc3ccccc3n2Cc2ccccc2)c1 | · | – | · | 22µM | · | ·
COc1ccc(C2C3=C(CCCC3=O)Nc3nc(SCc4ccccc4)nn32)cc1OC (stereo not drawn) | – | – | – | – | – | -30.6
COc1cccc(CCc2ccccc2OCC(CN(C)C)OC(=O)CCC(=O)O)c1 (stereo not drawn) | · | · | – | · | · | ·
CC1(C)COC(/C=C/c2cccc([N+](=O)[O-])c2)=N1 | – | ? | – | –[9.22 µM] | – | -39
O=C(/C=C/c1ccccc1)Nn1c(-c2cccs2)nc2ccccc2c1=O | ? | – | – | – | – | –
O=C(C/C=N/OCc1ccc(F)cc1Cl)c1cnc(-c2ccccc2)s1 | – | – | – | – | -96.9% | –
COc1cc(OC)cc(-c2nnc(SCc3cccnc3)o2)c1 | – | – | – | ? | – | –
CCOc1ccccc1NC(=O)c1nc(SCc2ccccc2F)ncc1Cl | · | · | – | · | · | ·
Cc1ccccc1CN1CCN(CC(=O)NCc2ccccc2Cl)C1=O | · | – | · | – | · | ·
COc1cc(C(O)c2nc(-c3cccc(C#N)c3)cs2)ccc1F (stereo not drawn) | · | · | ? | 10µM | – | –
O=C1CC(=O)OC(c2ccc([N+](=O)[O-])cc2)O1 | · | · | ? | 3.16µM | – | –
Cc1ccccc1Sc1ncccc1[N+](=O)[O-] | · | · | – | 13µM | – | –
Cc1ccc2oc3c(c(=O)c2c1)C(c1ccc(F)cc1)N(Cc1ccc2c(c1)OCO2)C3=O (stereo not drawn) | · | – | · | – | · | ·
Cc1coc2cc3oc(=O)c(CCC(=O)N4CCCCC4)c(C)c3cc12 | · | – | · | 22.4µM | · | ·
CN1c2ccccc2Oc2nnc(N3CCN(Cc4ccccc4)CC3)cc21 | – | – | – | –[9.22 µM] | – | –
OC(COc1cccc2ccccc12)CN1CCOCC1 (stereo not drawn) | · | · | – | – | – | –
NC1CCc2ccc([N+](=O)[O-])cc21 (stereo not drawn) | · | · | – | · | · | ·
CCOC(=O)NN=C1c2ccccc2-c2ccccc21 | – | – | – | 5.01µM | – | –
Cc1nc(N2CCOCC2)[nH]c(=O)c1[N+](=O)[O-] | – | – | – | – | – | –
Cc1nn(-c2ccccc2)c(Cl)c1CN(C(=O)CCl)c1ccc(Cl)cc1 | – | – | – | 20µM | – | –
Nc1ccc(C(=O)N/N=C/c2cccc(Oc3ccccc3)c2)cc1 | – | ? | – | 13µM | – | –
Cc1ccccc1-n1c(C)nnc1SC(C)C(=O)NCc1ccco1 (stereo not drawn) | · | · | – | · | · | ·
COC(=O)Cn1c(SCCOc2ccccc2Cl)nc2ccccc21 | · | – | · | 28µM | · | ·
SMILES | Mito fusion yeast | Apoferritin bind | aSyn rescue | TDP-43 yeast inh | Akt phos inh | CCT chaperon mod
O=C(NNc1ccc(Cl)cc1)C1CCC1 | – | – | – | ? | – | -36
O=C(c1ccc2c(c1)N(Cc1c(F)cccc1Cl)C(=O)c1ccccc1S2)N1CCOCC1 | · | – | · | – | · | ·
COc1cc2nc(N3CCCCC3)nc(NC3CC3)c2cc1OC | · | · | – | · | · | ·
CC(=O)c1cccc(NC(=O)c2ccccc2N(C)S(=O)(=O)c2ccc(C)cc2)c1 | – | – | – | – | – | –
c1ccc(-c2nc(-n3ccnc3)nc(-n3ccnc3)n2)cc1 | – | – | · | ? | · | –
CC1(OC(=O)C2CCCC2)C(=O)C=C2C=C(c3ccsc3)N(C3CCCCC3)C=C2C1=O (stereo not drawn) | – | – | – | 10µM | – | –
Cc1ccc(-c2nnc(-c3cccc(NC(=O)c4cccs4)c3)o2)cc1 | – | – | – | – | – | -44
Nc1ncn([C@H]2O[C@@H](CO)[C@@H](O)[C@@H]2O)c(=O)n1 | · | – | · | · | · | ·

Source: PubChem BioAssay
